Experiment in all cases: NCI-60 one-dose screen, 48 h (100 = growth as untreated, 0 = no growth, -100 = all killed)
Assay [1] has as its system NCI-H23 lung. As to conditions: 10 µM unless noted.
Assay [2] deals with NCI-H226 lung. As to conditions: 10 µM unless noted.
Assay [3] has as its system NCI-H322M lung. As to conditions: 10 µM unless noted.
Assay [4] deals with HOP-62 NSCLC. The following applies: 10 µM unless noted.
Assay [5] relates to NCI-H460 lung. The following applies: 10 µM unless noted.
The test system of assay [6] is HOP-92 NSCLC. As to conditions: 10 µM unless noted.
Assay [7] has as its system NCI-H522 lung. The following applies: 10 µM unless noted.
Assay [8] deals with A549/ATCC NSCLC. The following applies: 10 µM unless noted.
The test system of assay [9] is 786-0 renal. The following applies: 10 µM unless noted.
Assay [10] relates to COLO 205 colon. As to conditions: 10 µM unless noted.
Assay [11] relates to DU-145 prostate. As to conditions: 10 µM unless noted.
Assay [12] relates to K-562 leukemia. The following applies: 10 µM unless noted.
The test system of assay [13] is MALME-3M melanoma. As to conditions: 10 µM unless noted.
The subject of assay [14] is MDA-MB-231 breast. As to conditions: 10 µM unless noted.
For assay [15], the system named is RXF 393 renal. The following applies: 10 µM unless noted.
The subject of assay [16] is SF-268 CNS. The following applies: 10 µM unless noted.
For assay [17], the system named is SF-295 CNS. The following applies: 10 µM unless noted.
The subject of assay [18] is SF-539 CNS. As to conditions: 10 µM unless noted.
The test system of assay [19] is UACC-257 melanoma. As to conditions: 10 µM.
Assay [20] has as its system M14 melanoma. The following applies: 10 µM unless noted.

Molecules are shown by their SMILES. The panel holds about 83,000 compounds, 20% with a hit somewhere; the sample as a whole holds those more often.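 Values shown are percent growth following 48 h exposure of cells in 96-well plates to a single concentration of compound; below 10 was considered active.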 Unmarked numbers belong to inactive results. The source made the active and inactive calls.

Consider `COc1cc(C(=O)C[n+]2ccc3ccccc3c2)cc(OC)c1OC`, for which the growth is 96.6% in [1]; 95.9% in assay [2]; 98.3% in assay [3]; 97.3% in assay [4]; 101% in assay [5]; 80% in assay [6]. The growth in assay [7] is 92.9%; in [8], 105%; in assay [9], 102%; in assay [10], 103%; in [11] it was 105%; in assay [12] it was 91.7%. Further, the growth in assay [13] is 91.5%; in assay [14], 93.3%; in assay [15] it was 101%; in [16], 100%; in assay [17], 100%; in assay [18] it was 100%. Besides, the values for the growth in assay [19] and in assay [20] were 103% and 98.1%, respectively.
Consider `Oc1ccc(-c2nnc(SCc3ccc(O)c4ncccc34)n2-c2ccccc2)cc1`, for which the growth in assay [1] was 19.3%; in [2], 15.4%; in assay [3], 19.2%; in assay [4], 19.3%; in assay [5], 3.78% (active); in assay [6], 4.59% (active). For the same compound, the growth in assay [7] is -4.72% (active); in [8] it was 6.81% (active); in assay [9], 19.1%; in assay [10] it was 28.2%; in [11], 24.6%; in assay [12], 10.8%. For the same compound, the growth in assay [13] was 3.9% (active); in assay [14], 30.1%; in assay [15], -7.54% (active); in assay [16], 10.2%; in [17], 5.53% (active); in [18] it was -6.02% (active). In addition, the growth in [19] is -4.16% (active); in [20] it was -28% (active).
For the compound `O=C1Nc2cc(OC(F)(F)F)ccc2Oc2ccc(-c3ccnc(N4CCNCC4)c3)cc21`, the growth was 27.4% in assay [1]; 53% in assay [2]; 39% in assay [3]; 21.6% in assay [4]; -80.6% (active) in assay [5]; -0.729% (active) in [6]. The growth in [7] is -57.2% (active); in assay [8] it was 9.42% (active); in [9] it was -62.7% (active); in [10] it was -80.2% (active); in assay [11], -48.5% (active); in assay [12], -11.4% (active). For the same compound, the growth in assay [13] was -79.3% (active); in assay [14], -38.2% (active); in assay [15], -73.4% (active); in assay [16] it was 26.8%; in assay [17] it was -25.7% (active); in [18], -89.8% (active). Moreover, the growth in [19] is 77.3%; in assay [20] it was -90.5% (active).
For `NS(=O)(=O)Oc1ccc2nc(Nc3ccc(F)c(F)c3)ccc2c1`, the growth in [1] was 96.3%; in [2], 90.5%; in assay [3], 92.9%; in [4], 99.4%; in assay [5] it was 98.1%; in assay [6], 115%. Besides, the growth in [7] was 91.4%; in [8] it was 79.6%; in assay [9], 89.6%; in assay [10], 93.8%; in assay [11], 92.9%; in assay [12], 67.6%. Further, the growth is 102% in assay [13]; 94.3% in assay [14]; 96.7% in assay [15]; 88.1% in assay [16]; 82.8% in [17]; 89.9% in [18]. In addition, the values for the growth in assay [19] and in assay [20] were 104% and 87.9%, respectively.
For `CN1CCN(Cc2ccc(NC(=O)c3cncc(C#Cc4[nH]nc5ncncc45)c3)cc2C(F)(F)F)CC1`, the growth in assay [1] is 57.1%; in assay [2], 55%; in assay [3], 75.1%; in [4], 65.7%; in [5], 64.3%; in [6], -16% (active). Besides, the growth in assay [7] was 66.2%; in assay [8], 84.3%; in [9], 86.3%; in [10], 16.5%; in assay [11] it was 56.6%; in assay [12], 12.4%. Also, the growth in assay [13] was -5.86% (active); in assay [14], 22.9%; in [15], 43.4%; in assay [16], 73.7%; in assay [17], 97%; in [18] it was 43.4%. The values for the growth in assay [19] and in assay [20] were 86.1% and 15%, respectively.
`O=C(CSc1nnc(-c2cccs2)n1-c1ccccc1)Nc1ccc(F)cc1`: the growth in assay [1] is 102%; in assay [2], 98.3%; in assay [3], 97%; in assay [4], 109%; in [5], 103%; in [6], 89.6%. Besides, the growth is 82.4% in assay [7]; 99.3% in [8]; 103% in assay [9]; 105% in assay [10]; 107% in assay [11]; 65.4% in [12]. Moreover, the growth in [13] was 97.4%; in assay [14], 83.1%; in [15] it was 97.9%; in [16], 101%; in [17] it was 91%; in assay [18] it was 89.9%. In addition, the growth in [19] is 103%; in assay [20] it was 99.2%.
As for `C/C(=C(/C)C1CC1CCN(C(=O)c1ccc([N+](=O)[O-])cc1)S(=O)(=O)c1ccc(C)cc1)C1CCCCC1` (stereo not given), the growth in [1] was 87.2%; in assay [2], 90.8%; in assay [3], 100%; in assay [4], 109%; in [5] it was 98.6%; in assay [6] it was -49% (active). The growth was 83.8% in assay [7]; 97.8% in [8]; 96.2% in [9]; 112% in assay [10]; 96.6% in assay [11]; 74.7% in [12]. Also, the growth is 98.3% in assay [13]; 97.3% in [14]; 105% in assay [15]; 96.5% in assay [16]; 104% in assay [17]; 100% in assay [18]. The figures for the growth in assay [19] and in [20] were 96.9% and 97.7%, respectively.
`CCN(CC)Cc1c(-c2cccc(OC(F)(F)F)c2)[nH]c2ccc(N3CCCC3)cc2c1=O`: the growth is 92.9% in assay [1]; 96.1% in [2]; 87.3% in assay [3]; 103% in [4]; 97.5% in [5]; 86.2% in [6]. For the same compound, the growth in [7] is 87.5%; in assay [8] it was 99%; in assay [9], 98.6%; in [10], 103%; in assay [11], 99.7%; in assay [12], 87.8%. Moreover, the growth is 86% in assay [13]; 87% in assay [14]; 74.1% in [15]; 89.1% in assay [16]; 102% in assay [17]; 95% in assay [18]. The growth was 91.3% in assay [19] and 96.9% in [20].

The values are drawn from PubChem BioAssay (NCI).
